Compound activity from PubChem.
The list is not random: actives were taken first. Their share in the collection is about 3.5%.
BoNT-F LC inh = blocks Botulinum neurotoxin F light chain protease | Multiplex microsphere protease cleavage assay, flow cytometry | inhibition, % at 10 µM | 0.22% of 360,000 active; in the data active means inhibition above about 35%, passing the limit was not always enough
BoNT-A LC inh2 = BoNT A light chain protease inhibition; inhibition, % at 10 µM; 0.17% of 360,000 active; multiplex microsphere protease substrate cleavage, flow cytometry; AID 588499
Anthrax LF prot = anthrax lethal factor protease inhibition. multiplex microsphere protease cleavage assay, LF. 0.12% of 360,000 active. P15917. AID 588501. inhibition, % at 10 µM
Autofluor counter = flagged as autofluorescent in microsphere protease counterscreen; fluorescence intensity (no concentration beside the values); 3.1% of 360,000 active; compound autofluorescence counterscreen, microsphere flow cytometry; stronger effect = higher value; in the data active means fluorescence intensity above about 16000
A number is an active result. Unless noted, no stated cut-off is given here; in the data, active means inhibition above about 30%; inconclusive means no clear call, values can overlap the other calls; inactive means below that.

`COc1ccc(C2=Cc3ccc(OC(C)=O)cc3OC2)cc1` gave BoNT-F LC inh inactive, BoNT-A LC inh2 inactive, Anthrax LF prot inactive and Autofluor counter inactive.
Screening C=CCCCOc1ccc(C(=O)O)cc1 returned BoNT-F LC inh inactive, BoNT-A LC inh2 inactive, Anthrax LF prot inactive and Autofluor counter 21372.
COc1ccccc1N1CCN(C(=O)CCC(=O)N2CCN(c3ccccc3OC)CC2)CC1 was read as BoNT-F LC inh inactive, BoNT-A LC inh2 inactive, Anthrax LF prot inactive and Autofluor counter inactive.
`CC(C)NC(=O)C(c1ccc(F)cc1)N(C(=O)CCC(=O)Nc1ccccn1)C1CCCCC1` (stereo not drawn) gave BoNT-F LC inh inactive, BoNT-A LC inh2 inactive, Anthrax LF prot inactive and Autofluor counter inactive.
`COc1ccc(-c2cc(-c3ccccc3)nc(-c3ccc4c(c3)NC(=O)CO4)c2)cc1` gave BoNT-F LC inh inactive, BoNT-A LC inh2 inconclusive, Anthrax LF prot inactive and Autofluor counter 19614.
N#Cc1c(OCC(=O)c2ccccc2)nc2c(c1-c1ccco1)CCc1ccccc1-2 was read as BoNT-F LC inh inactive, BoNT-A LC inh2 inactive, Anthrax LF prot inactive and Autofluor counter 18221.
CCc1ccc(NC(=O)CC2C(=O)Nc3c2c(=O)n(C)c(=O)n3C)cc1 (stereo not drawn) was read as BoNT-F LC inh inactive, BoNT-A LC inh2 inactive, Anthrax LF prot inactive and Autofluor counter 22007.
For CCCS(=O)(=O)NC(=O)C1(C)CCN(C(=O)c2ccc(C(F)(F)F)cc2)C1 (stereo not drawn) the results were BoNT-F LC inh inactive, BoNT-A LC inh2 inactive, Anthrax LF prot inactive and Autofluor counter inactive.
`CS(=O)(=O)N1CCN(C(=O)c2ccccc2)C1` gave BoNT-F LC inh inactive, BoNT-A LC inh2 inactive, Anthrax LF prot inactive and Autofluor counter 16660.
Screening COc1cc(NS(=O)(=O)c2ccc(NC(=O)c3ccco3)cc2)nc(OC)n1 returned BoNT-F LC inh inactive, BoNT-A LC inh2 inactive, Anthrax LF prot inactive and Autofluor counter 17434.
`CCn1ncc(Br)c1C(=O)NC1CCCCCCC1` gave BoNT-F LC inh inactive, BoNT-A LC inh2 inactive, Anthrax LF prot inactive and Autofluor counter inactive.
For COc1ccc(OC)c(/C=C2\NC(=O)NC2=O)c1 the results were BoNT-F LC inh inconclusive, BoNT-A LC inh2 inactive, Anthrax LF prot 131 and Autofluor counter inactive.
For O=C(Nc1ccc(N2CCCCC2)cc1)c1ccccc1 the results were BoNT-F LC inh inactive, BoNT-A LC inh2 inactive, Anthrax LF prot inactive and Autofluor counter inactive.
For C/C(N)=C(/C#N)C(=O)CSc1nnnn1-c1ccc(C)cc1C the results were BoNT-F LC inh inactive, BoNT-A LC inh2 inactive, Anthrax LF prot inactive and Autofluor counter 19626.
Screening O=C(NC(=S)Nc1nc(-c2ccc(Br)cc2)cs1)c1cccnc1 returned BoNT-F LC inh inactive, BoNT-A LC inh2 inactive, Anthrax LF prot inactive and Autofluor counter 23721.
Screening O=C(NCCS(=O)(=O)N1CCN(c2ccccc2)CC1)C1CCCCC1 returned BoNT-F LC inh inactive, BoNT-A LC inh2 inactive, Anthrax LF prot inactive and Autofluor counter inactive.
`Cc1snc(S(=O)(=O)Cc2c(Cl)cccc2Cl)c1C#N` gave BoNT-F LC inh inactive, BoNT-A LC inh2 inactive, Anthrax LF prot inactive and Autofluor counter 25224.
For Cn1ncc(Br)c1C(=O)Nc1c(F)c(F)cc(F)c1F the results were BoNT-F LC inh inactive, BoNT-A LC inh2 inconclusive, Anthrax LF prot inactive and Autofluor counter 21682.
CCOCCCNC(=O)c1c[nH]c2ccc(C)cc2c1=O was read as BoNT-F LC inh inactive, BoNT-A LC inh2 inactive, Anthrax LF prot inactive and Autofluor counter 22538.
Screening CC(=NCc1cccnc1)c1c(O)n(Cc2ccccc2)c(=O)[nH]c1=O returned BoNT-F LC inh inactive, BoNT-A LC inh2 inactive, Anthrax LF prot inactive and Autofluor counter inactive.
`Cc1ccc(NC(=O)C2CCN(S(=O)(=O)c3ccc4ccccc4c3)CC2)nc1` gave BoNT-F LC inh inactive, BoNT-A LC inh2 inactive, Anthrax LF prot inactive and Autofluor counter inactive.
CCc1c(C(=O)NNC(=S)NCC2CCCO2)csc1C (stereo not drawn) was read as BoNT-F LC inh inactive, BoNT-A LC inh2 inactive, Anthrax LF prot inactive and Autofluor counter inactive.
Screening CCOc1cc(NC(=S)NCC2CCCO2)c(OCC)cc1NC(=O)c1ccccc1 (stereo not drawn) returned BoNT-F LC inh inactive, BoNT-A LC inh2 inactive, Anthrax LF prot inactive and Autofluor counter 24364.
For C#CCN(Cc1ccco1)C(=O)c1cc(COc2cccc3cccnc23)on1 the results were BoNT-F LC inh inactive, BoNT-A LC inh2 inactive, Anthrax LF prot inactive and Autofluor counter inactive.
O=[N+]([O-])c1cccc(S(=O)(=O)NCc2ccncc2)c1 was read as BoNT-F LC inh inactive, BoNT-A LC inh2 inactive, Anthrax LF prot inactive and Autofluor counter inactive.
